Results on five compounds are retold here after PubChem BioAssay.

A short description of experiment [1]: anti-His antibody binders, primary screen, artefact control for SMM control protein annotation, biochemical, small-molecule microarray, 635 nm fluorescence (AID 1128).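 Also: score merges feature fluorescence with signal-to-noise for each printed compound spot.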 As to conditions: anti-His Alexa647 antibody binding, higher = more signal.
Experiment [2] deals with Human papillomavirus type 1a E7 protein (residues 1-88). In words: HPV1a E7 small-molecule binders, primary screen, biochemical, small-molecule microarray, residues 1-88, 635 nm (AID 1129). To be noted: small-molecule microarray binding, fluorescence 635 nm; higher = more signal.
The target of experiment [3] is Focal adhesion kinase 1 (Homo sapiens) (UniProt Q05397). In words: small-molecule microarray binders of FAK, primary screen, biochemical, 635/667 nm fluorescence, BSA, DTT (AID 1130).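 Also: composite of spot emission at 667 nm and signal to noise over triplicate slides.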 To be noted: PTK2 binding, 635 nm fluorescence, higher = more signal.
Chain of Focal adhesion kinase 1 (Homo sapiens) (Q05397 whole entry, looked up): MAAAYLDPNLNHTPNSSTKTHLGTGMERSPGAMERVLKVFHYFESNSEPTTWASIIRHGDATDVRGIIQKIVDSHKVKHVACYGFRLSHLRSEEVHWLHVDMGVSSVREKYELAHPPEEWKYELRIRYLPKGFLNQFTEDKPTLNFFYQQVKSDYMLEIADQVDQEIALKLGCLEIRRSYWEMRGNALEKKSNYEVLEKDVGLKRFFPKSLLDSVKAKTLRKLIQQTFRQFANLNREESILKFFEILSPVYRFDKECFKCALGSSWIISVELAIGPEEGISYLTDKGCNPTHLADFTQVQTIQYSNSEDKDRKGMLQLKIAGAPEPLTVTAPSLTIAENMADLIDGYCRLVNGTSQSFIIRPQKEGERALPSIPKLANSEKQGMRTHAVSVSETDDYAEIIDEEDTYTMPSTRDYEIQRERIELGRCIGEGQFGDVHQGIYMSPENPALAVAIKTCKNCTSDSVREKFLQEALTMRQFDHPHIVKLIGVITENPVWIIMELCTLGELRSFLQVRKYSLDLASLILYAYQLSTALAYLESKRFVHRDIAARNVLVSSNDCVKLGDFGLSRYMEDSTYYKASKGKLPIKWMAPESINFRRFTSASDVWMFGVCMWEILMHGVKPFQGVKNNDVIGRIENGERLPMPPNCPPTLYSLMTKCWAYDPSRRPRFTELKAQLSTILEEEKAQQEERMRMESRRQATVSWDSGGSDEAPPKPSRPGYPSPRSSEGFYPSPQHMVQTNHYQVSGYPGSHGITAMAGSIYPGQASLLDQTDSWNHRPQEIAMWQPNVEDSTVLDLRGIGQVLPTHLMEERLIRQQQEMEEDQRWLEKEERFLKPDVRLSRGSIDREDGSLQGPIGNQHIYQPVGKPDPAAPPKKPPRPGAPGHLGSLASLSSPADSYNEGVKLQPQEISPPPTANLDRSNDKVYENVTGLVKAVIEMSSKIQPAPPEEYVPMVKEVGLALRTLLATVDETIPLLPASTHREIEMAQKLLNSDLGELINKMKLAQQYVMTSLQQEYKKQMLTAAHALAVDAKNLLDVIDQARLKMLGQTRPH
The subject of experiment [4] is Fibrinogen (Alexa647-labelled). In words: fibrinogen binders on compound microarrays, profiling panel, artefact control for SMM control-protein annotation, biochemical, small-molecule microarray, 635/667 nm fluorescence (AID 1131).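 Also: z-score merges 667 nm fluorescence with per-spot signal-to-noise over triplicate slides.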 To be noted: fibrinogen-A647 binding fluorescence, higher = more signal.
The target in experiment [5] is Follistatin (Homo sapiens) (UniProt P19883). In words: follistatin binders on small-molecule microarrays, primary screen, biochemical, small-molecule microarray, 635/667 nm fluorescence (AID 1132). As to conditions: FST binding, 635 nm fluorescence, higher = more signal.
Chain of Follistatin (Homo sapiens) (P19883 whole entry, looked up): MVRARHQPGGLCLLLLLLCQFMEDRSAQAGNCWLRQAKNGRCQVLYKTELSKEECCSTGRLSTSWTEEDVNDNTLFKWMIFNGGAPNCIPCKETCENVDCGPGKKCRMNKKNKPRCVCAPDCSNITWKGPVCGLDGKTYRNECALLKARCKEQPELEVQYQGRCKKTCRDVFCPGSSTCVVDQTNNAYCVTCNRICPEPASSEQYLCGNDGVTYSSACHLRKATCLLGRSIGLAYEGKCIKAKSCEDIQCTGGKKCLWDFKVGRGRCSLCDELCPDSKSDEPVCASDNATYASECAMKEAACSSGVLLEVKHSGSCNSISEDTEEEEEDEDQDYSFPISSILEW
The target in experiment [6] is Fibroblast growth factor 2 (Homo sapiens) (UniProt P09038). The experiment in a line: FGF2 binders on small-molecule microarrays, primary screen, biochemical, small-molecule microarray, 635/667 nm fluorescence (AID 1133). To be noted: small-molecule microarray binding, FGF2, fluorescence 635/667; higher = more signal.
Chain of Fibroblast growth factor 2 (Homo sapiens) (P09038 whole entry, looked up): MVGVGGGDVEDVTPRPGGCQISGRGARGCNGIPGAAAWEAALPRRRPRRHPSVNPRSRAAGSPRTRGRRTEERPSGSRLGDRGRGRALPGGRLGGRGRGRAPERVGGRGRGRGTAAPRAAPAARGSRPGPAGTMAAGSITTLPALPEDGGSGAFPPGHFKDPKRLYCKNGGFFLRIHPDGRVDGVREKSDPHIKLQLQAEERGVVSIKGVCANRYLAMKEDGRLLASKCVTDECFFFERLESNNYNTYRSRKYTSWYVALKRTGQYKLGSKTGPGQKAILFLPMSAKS
A short description of experiment [7]: mitochondrial membrane potential change in A549 cells, profiling panel, cell-based, JC-1 fluorescence, basal, 24 h, 100 nL (AID 1138).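 Also: A549 lung adenocarcinoma cells under basal conditions with no added stimulus; test concentration not given here.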 To be noted: higher = more signal.
The subject of experiment [8] is Lefty1. In words: Lefty1 binders on small-molecule microarrays, primary screen, biochemical, small-molecule microarray, 635/667 nm fluorescence (AID 1139). As to conditions: small-molecule microarray binding, fluorescence 635/667; higher = more signal.
In experiment [9] the test system is wheat germ agglutinin (Triticum aestivum), Alexa647-labelled. In words: wheat germ agglutinin binders on compound microarrays, profiling panel, artefact control for SMM control-protein annotation, biochemical, small-molecule microarray, 635/667 nm fluorescence (AID 1140).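 Also: score merges 667 nm feature emission with signal to noise over triplicate slides.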 To be noted: WGA-A647 binding, 635 nm fluorescence, higher = more signal.
Experiment [10] addresses Luciferin 4-monooxygenase (Photinus pyralis) (UniProt P08659). The experiment in a line: firefly luciferase enzyme inhibitors, primary screen, biochemical, luminescence, purified enzyme, 2006 set (AID 1141).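 Also: cell-free assay with purified firefly luciferase at 100 ng per well in PBS; test concentration not given here.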 To be noted: SteadyGlo luminescence, 30 min, higher = more signal, called active from +8 up or from −8 down.
Experiment [11] deals with Wnt5a (protein binding on small-molecule microarray). The experiment in a line: Wnt5a binders on small-molecule microarray, primary screen, biophysical, 635/667 nm fluorescence (AID 1142).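 Also: fluorescence read at 667 nm with signal to noise per printed feature.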 As to conditions: 635 nm fluorescence, higher = more signal.
A short description of experiment [12]: cell viability in Huh7 cells, primary screen, cytotoxicity control for HCV replication inhibitor project, CellTiter-Glo luminescence, basal, 48 h (AID 1143).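 Also: Huh7 hepatoma cells carrying a hepatitis C replication reporter with no stimulus; test concentration not given here.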 To be noted: Huh7 HCV replicon, higher = more signal, called active from +8 up or from −8 down.
Experiment [13] can be described thus: P. aeruginosa biofilm formation inhibitors, primary screen, PAO1 strain, BacTiter-Glo luminescence, LB-PBS (AID 1144). To be noted: 12 h, higher = more signal.
Experiment [14] can be described thus: CREB reporter modulators without forskolin, primary screen, cell-based, PC12, CRE-LacZ reporter, unstimulated (AID 1145). As to conditions: no forskolin, luminescence, 4.5 h, higher = more signal, called active from +8 up or from −8 down.
The nature of experiment [15]: CREB reporter modulators under forskolin, primary screen, cell-based, PC12, CRE-LacZ reporter, forskolin-stimulated (AID 1146).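 Also: PC12 cells with 6xCRE LacZ reporter stimulated by forskolin 10 µM; beta-galactosidase reporter signal reflecting CREB driven transcription.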 As to conditions: luminescence, 4.5 h, higher = more signal, called active from +8 up or from −8 down.
For experiment [16], the target named is Streptavidin (Streptomyces avidinii) (UniProt P22629). The experiment in a line: streptavidin binders on small-molecule microarray, primary screen, artefact control for SMM compound annotation, biophysical, 635/667 nm fluorescence (AID 1147).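 Also: signal reflects streptavidin binding to arrayed compounds as a control protein.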 To be noted: streptavidin binding, higher = more signal.
Chain of Streptavidin (Streptomyces avidinii) (P22629 whole entry, looked up): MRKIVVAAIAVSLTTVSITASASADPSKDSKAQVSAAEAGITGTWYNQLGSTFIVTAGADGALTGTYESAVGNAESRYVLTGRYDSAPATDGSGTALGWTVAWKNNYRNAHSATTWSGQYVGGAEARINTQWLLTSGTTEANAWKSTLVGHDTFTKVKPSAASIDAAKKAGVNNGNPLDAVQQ
The nature of experiment [17]: small-molecule binders of probe aInhba, primary screen, biochemical, small-molecule microarray, 635/667 nm fluorescence (AID 1148).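 Also: score merges 667nm spot fluorescence with signal-to-noise for antibody binding to printed compounds.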 As to conditions: higher = more signal.
The target in experiment [18] is Torsin-1A (Homo sapiens) (UniProt O14656). The experiment in a line: torsin A binders from cell lysate, primary screen, small-molecule microarray, wild-type, 635/667 nm (AID 1149). To be noted: COS7 hTOR1A-WT lysate, 635 nm fluorescence, higher = more signal.
Chain of Torsin-1A (Homo sapiens) (O14656 whole entry, looked up): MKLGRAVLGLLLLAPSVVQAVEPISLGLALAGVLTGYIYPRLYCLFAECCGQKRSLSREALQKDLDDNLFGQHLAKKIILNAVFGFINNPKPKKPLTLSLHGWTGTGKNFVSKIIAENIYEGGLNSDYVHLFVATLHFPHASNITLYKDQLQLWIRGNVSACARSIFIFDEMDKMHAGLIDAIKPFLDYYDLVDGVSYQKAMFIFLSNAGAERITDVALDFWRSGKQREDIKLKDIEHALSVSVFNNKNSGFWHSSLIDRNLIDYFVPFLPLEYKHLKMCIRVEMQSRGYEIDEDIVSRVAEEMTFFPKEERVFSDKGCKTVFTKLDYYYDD
For experiment [19] the target is unchanged. In words: small-molecule binders of mutant TOR1A in lysate, primary screen, cell lysate, small-molecule microarray, COS7 lysate, 635/667 nm fluorescence (AID 1150).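 Also: score pools 667 nm emission and signal to noise measuring lysate protein binding.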 As to conditions: COS7 hTOR1A mutant lysate, 635 nm fluorescence, higher = more signal.
For experiment [20], the system named is Sonic hedgehog protein (Shh). In words: small-molecule binders of Shh protein, primary screen, biochemical, small-molecule microarray, 635/667 nm fluorescence (AID 1151).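 Also: Shh protein binding to compounds spotted on small-molecule microarray slides; score combines spot fluorescence intensity with signal-to-noise across triplicate slides.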 As to conditions: small-molecule microarray binding, 635 nm fluorescence; higher = more signal.

Activity calls are given as the source filed them. Unless noted, no rule for the calls is given here.

Chain of Luciferin 4-monooxygenase (Photinus pyralis) (P08659 whole entry, looked up): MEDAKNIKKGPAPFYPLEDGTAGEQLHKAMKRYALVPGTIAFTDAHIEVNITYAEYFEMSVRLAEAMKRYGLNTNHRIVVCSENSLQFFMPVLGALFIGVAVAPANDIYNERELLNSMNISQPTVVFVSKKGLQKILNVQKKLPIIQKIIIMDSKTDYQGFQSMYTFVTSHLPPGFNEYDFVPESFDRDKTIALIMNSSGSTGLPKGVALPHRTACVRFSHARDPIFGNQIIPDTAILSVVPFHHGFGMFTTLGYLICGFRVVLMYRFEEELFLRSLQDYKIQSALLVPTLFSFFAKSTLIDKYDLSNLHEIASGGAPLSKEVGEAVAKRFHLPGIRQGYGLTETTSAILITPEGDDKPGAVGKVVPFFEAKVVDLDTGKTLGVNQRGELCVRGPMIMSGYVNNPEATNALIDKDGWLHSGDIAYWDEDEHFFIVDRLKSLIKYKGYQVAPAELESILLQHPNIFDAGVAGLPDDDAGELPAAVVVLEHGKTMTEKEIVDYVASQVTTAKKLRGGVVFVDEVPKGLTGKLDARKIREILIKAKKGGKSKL

In the case of `COC(=O)[C@H](C)NC(=O)CCC1CC(OC(=O)NCc2ccc3c(c2)OCO3)CC2(CCCC(COC(=O)NCC3CCCCC3)O2)O1` (stereo not given in full), the composite z-score in experiment [1] was found to be 0.807; in experiment [2], 1.16; in experiment [3], 0.408; in experiment [4] it was 0.52; in experiment [5] it was 0.533; in experiment [6] it was 0.77. Besides, the composite z-score in experiment [8] is 0.97; in experiment [9], 0.723; in [11], 0.283; in [16], 0.543; in experiment [17], -0.0719; in [18] it was 0.174. The composite z-score in experiment [19] was 0.433; in [20], 1.72. In addition, the z-score is -0.00341 in experiment [7]; 1.16 (inactive) in experiment [10]; -0.643 (inactive) in experiment [12]; -0.112 (inactive) in experiment [13]; 0.104 (inactive) in experiment [14]; 1.35 (inactive) in experiment [15].

As to `COC(=O)CC=C[C@@H](C)[C@@H](C=NOCC[C@@H]1C=C[C@H](OC(C)=O)[C@@H](COC(C)=O)O1)OC`, the composite z-score in experiment [1] is -0.131; in [2], 0.34; in [3] it was 0.222; in experiment [4], -0.902; in experiment [5], 0.73; in [6], 0.785. For the same compound, the composite z-score in experiment [8] is 0.66; in experiment [9], -0.876; in [11], 0.38; in experiment [16], -0.227; in [17], 0.0565; in [18], 0.563. The composite z-score was 0.359 in experiment [19] and 0.19 in experiment [20]. For the same compound, the z-score is 0.493 in [7]; 0.177 (inactive) in experiment [10]; 0.309 (inactive) in experiment [12]; 0.711 (inactive) in experiment [13]; -0.557 (inactive) in experiment [14]; 0.0921 (inactive) in experiment [15].

Take `CC(=O)OC[C@H]1O[C@@H](ON=C(C)CCN2CCCc3nc(C)c(C)cc32)[C@H](OC(C)=O)[C@@H](OC(C)=O)[C@@H]1OC(C)=O`: the composite z-score in experiment [1] worked out at 0.269; in [2], 1.15; in experiment [3] it was 0.36; in experiment [4] it was 0.602; in [5], 0.881; in experiment [6] it was 0.664. Also, the composite z-score in experiment [8] is 0.889; in experiment [9] it was 0.476; in experiment [11] it was 0.237; in experiment [16], 0.345; in [17], -0.0626; in [18] it was -0.164. The results for the composite z-score in [19] and in experiment [20] were 0.604 and 1.06, respectively. For the same compound, the z-score in [7] is -1.13; in [10], 0.788 (inactive); in experiment [12] it was -2.36 (inactive); in experiment [13] it was -0.731 (inactive); in [14], 1.89 (inactive); in experiment [15], -0.112 (inactive).

In the case of `CCOC(=O)[C@H](CC(C)C)NC(=O)CCC1CC(OC(=O)NCc2cccc3ccccc23)CC2(CCCC(COC(=O)NCC3CCCCC3)O2)O1` (stereo not given in full), the composite z-score in [1] is 0.685; in experiment [2], 1.13; in experiment [3], -0.368; in [4], 0.297; in experiment [5], 0.62; in experiment [6] it was 0.594. For the same compound, the composite z-score in [8] was 0.733; in experiment [9], 0.0121; in experiment [11], -0.0639; in experiment [16], 0.405; in [17], -0.0962; in experiment [18], -0.192. Also, the composite z-score in experiment [19] worked out at 0.528; in experiment [20], 1.06. Besides, the z-score is -1.07 in [7]; 1 (inactive) in [10]; -4.12 (inactive) in experiment [12]; -0.306 (inactive) in experiment [13]; 0.0178 (inactive) in [14]; 1.6 (inactive) in experiment [15].

On to `CCOC(=O)C1=NO[C@]2(C=C(Br)C3(OCCCO3)[C@H]3O[C@H]32)C1`, for which the composite z-score in experiment [1] was -0.765; in experiment [2] it was -0.57; in experiment [3], -0.428; in experiment [4], 0.185; in [5], -0.599; in experiment [6] it was -0.285. Further, the composite z-score was -0.168 in experiment [8]; 0.513 in experiment [9]; 0.0562 in [11]; -0.468 in [16]; -0.163 in experiment [17]; 0.748 in [18]. Besides, the composite z-score in [19] amounted to 1.42; in [20], 0.0095. For the same compound, the z-score in experiment [7] is -0.242; in [10], 0.163 (inactive); in [12], 0.974 (inactive); in experiment [13] it was 0.892 (inactive); in experiment [14], -0.254 (inactive); in experiment [15], 1.65 (inactive).
